Test results published in PubChem BioAssay (EPA / NIEHS).
Inconclusive results are not listed. The source made the active and inactive calls. Rule for the calls, unless noted: active = hit-call score of the fitted dose curve at least 0.9, where 1 is the maximum; inactive = score below 0.9.

Legend:
[1] = target: Hepatocyte nuclear factor 4-alpha (Homo sapiens) (UniProt P41235); experiment: ATG_HNF4a_TRANS: Attagene TRANS-FACTORIAL HepG2 Assay for human Hepatocyte Nuclear Factor 4 alpha (HNF4a) (AID 2282982; active = hit-call score of the fitted dose curve at least 0.9, where 1 is the maximum); details: HepG2 HNF4a transactivation reporter, mRNA readout
Summary of the method: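 Multiplexed reporter assay: transfected HepG2, 24 h exposure, total RNA → oligo(dT) RT → PCR → 6-FAM extension → HpaI digest → CE fluorescence. DMSO = negative control.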

[2] = ATG_M_06_TRANS: Attagene TRANS-FACTORIAL HepG2 Assay for M06 Transcription Factor (Internal Marker) (AID 2282983; active = hit-call score of the fitted dose curve at least 0.9, where 1 is the maximum;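 note: reporter transcript level by RT-PCR then capillary electrophoresis fluorescence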); details: HepG2 Attagene TRANS M06 internal marker reporter
Summary of the method: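 Background-control reporter readout: after 24 h chemical exposure of transiently transfected HepG2 (GAL4-UAS reporter units), mRNA quantified by RT-PCR with fluorescent labeling and capillary electrophoresis. Gain-of-signal fitting against DMSO baseline.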

[3] = ATG_M_32_TRANS: Attagene TRANS-FACTORIAL HepG2 Assay for M32 Transcription Factor (Internal Marker) (AID 2282984; active = hit-call score of the fitted dose curve at least 0.9, where 1 is the maximum;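 note: transcript level of a background control reporter unit measured by RT-PCR and capillary electrophoresis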); details: HepG2 Attagene TRANS M32 internal marker reporter
Summary of the method: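 Cell-based TRANS-format assay in HepG2: exogenous chimeric GAL4 reporter units transiently expressed, compounds applied 24 h. Reporter mRNA detected by RT-PCR plus capillary electrophoresis; this readout is an internal background marker.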

[4] = target: Nuclear respiratory factor 1 (Homo sapiens) (UniProt Q16656); experiment: ATG_NRF1_CIS: Attagene CIS-FACTORIAL HepG2 Assay for human Nuclear Respiratory Factor 1 (NRF1) Orphan Gene (AID 2282987); details: HepG2 NRF1 cis-element reporter, Attagene multiplex; actives raise or lower the signal
Summary of the method: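 Human hepatoma HepG2 cells carrying transfected promoter-regulated reporter units were incubated with test chemicals for 24 h. Reporter transcripts were measured by RT-PCR plus capillary electrophoresis, and endpoints derived by bidirectional fitting with DMSO as baseline.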

[5] = ATG_NFI_CIS: Attagene CIS-FACTORIAL HepG2 Assay for human Nuclear Factor I (NFI) (AID 2282989); details: HepG2 cis-regulatory reporter, NFI response element transcription; actives raise or lower the signal
Summary of the method: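 Transfected HepG2 liver cells, exposed 24 h, supplied total RNA for oligo(dT) reverse transcription and reporter-specific PCR. Labelled, HpaI-cut fragments were sized by capillary electrophoresis; DMSO set the baseline for bidirectional fitting.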

[6] = target: Myc proto-oncogene protein (Homo sapiens) (UniProt P01106); experiment: ATG_Myc_CIS: Attagene CIS-FACTORIAL HepG2 Assay for human Myelocytomatosis (Myc) Proto-Oncogene Transcription Factor (AID 2282990); details: HepG2, Attagene cis-reporter transcription factor activity; actives raise or lower the signal
Summary of the method: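 HepG2, transient MRTU transfection (cis promoters, endogenous TFs); 24 h dosing; TriZol RNA → oligo(dT) RT → PCR → 6-FAM primer extension → HpaI cut → CE. Bidirectional fit vs DMSO.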

[7] = target: Oxysterols receptor LXR-beta (Homo sapiens) (UniProt P55055); experiment: ATG_LXRb_TRANS: Attagene TRANS-FACTORIAL HepG2 Assay for human Liver X Receptor beta (LXRb) (AID 2282981; active = hit-call score of the fitted dose curve at least 0.9, where 1 is the maximum); details: HepG2 Attagene TRANS GAL4-LXRb reporter, mRNA
Summary of the method: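 After 24 h of chemical treatment, transfected HepG2 cells yield total RNA; reporter cDNA is PCR-amplified, FAM-labelled, HpaI-cut and run on capillary electrophoresis. Signal reflects chimeric LXRb-Gal4 activity on GAL4-UAS reporters.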

[8] = target: Nuclear receptor subfamily 4 group A member 2 (Homo sapiens) (UniProt P43354); experiment: ATG_NURR1_TRANS: Attagene TRANS-FACTORIAL HepG2 Assay for human Nuclear Receptor Related Protein 1 (NURR1) (AID 2282985; active = hit-call score of the fitted dose curve at least 0.9, where 1 is the maximum); details: HepG2 Attagene TRANS reporter, mRNA readout
Summary of the method: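 Measures transcriptional activation by an exogenous NR-Gal4 chimera in transfected HepG2 liver cells. After 24 h, reporter RNA is reverse-transcribed, amplified and resolved by capillary electrophoresis; DMSO defines baseline.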

[9] = target: Transcriptional activator Myb (Homo sapiens) (UniProt P10242); experiment: ATG_Myb_CIS: Attagene CIS-FACTORIAL HepG2 Assay for human Myeloblastosis (Myb) Proto-Oncogene Transcription Factor (AID 2282986); details: HepG2 Attagene CIS-FACTORIAL Myb reporter transcription; actives raise or lower the signal
Summary of the method: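 Endogenous transcription factor activity at a Myb-responsive cis element is reported in human liver HepG2 cells after 24 h chemical treatment. Reporter mRNA is detected by RT-PCR and capillary electrophoresis fluorescence, with DMSO as baseline.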

[10] = target: Oxysterols receptor LXR-alpha (Homo sapiens) (UniProt Q13133); experiment: ATG_LXRa_TRANS: Attagene TRANS-FACTORIAL HepG2 Assay for human Liver X Receptor alpha (LXRa) (AID 2282980; active = hit-call score of the fitted dose curve at least 0.9, where 1 is the maximum); details: HepG2 Attagene TRANS reporter, LXRa transactivation
Summary of the method: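 Chemical-induced reporter mRNA measured by RT-PCR with fluorescent labelling and capillary electrophoresis after 24 h dosing of transiently transfected HepG2 cells expressing exogenous NR-Gal4 chimeras; increases scored against DMSO baseline.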

Measured: AC50

Nuclear respiratory factor 1 (Homo sapiens), sequence (Q16656 whole entry, looked up): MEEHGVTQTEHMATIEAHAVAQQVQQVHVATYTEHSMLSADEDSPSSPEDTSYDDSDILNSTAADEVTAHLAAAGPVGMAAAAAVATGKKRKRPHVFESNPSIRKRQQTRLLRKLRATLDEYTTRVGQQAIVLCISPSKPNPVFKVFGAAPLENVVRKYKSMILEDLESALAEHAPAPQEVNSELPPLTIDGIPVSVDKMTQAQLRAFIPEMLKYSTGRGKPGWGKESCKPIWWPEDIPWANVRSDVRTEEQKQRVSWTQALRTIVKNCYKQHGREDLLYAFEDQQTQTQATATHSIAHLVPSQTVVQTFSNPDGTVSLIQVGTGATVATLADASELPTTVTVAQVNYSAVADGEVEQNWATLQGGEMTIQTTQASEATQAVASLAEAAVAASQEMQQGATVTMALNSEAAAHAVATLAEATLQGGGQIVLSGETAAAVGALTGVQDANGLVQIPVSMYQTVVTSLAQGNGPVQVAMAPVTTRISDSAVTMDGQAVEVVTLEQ
Hepatocyte nuclear factor 4-alpha (Homo sapiens), sequence (P41235 whole entry, looked up): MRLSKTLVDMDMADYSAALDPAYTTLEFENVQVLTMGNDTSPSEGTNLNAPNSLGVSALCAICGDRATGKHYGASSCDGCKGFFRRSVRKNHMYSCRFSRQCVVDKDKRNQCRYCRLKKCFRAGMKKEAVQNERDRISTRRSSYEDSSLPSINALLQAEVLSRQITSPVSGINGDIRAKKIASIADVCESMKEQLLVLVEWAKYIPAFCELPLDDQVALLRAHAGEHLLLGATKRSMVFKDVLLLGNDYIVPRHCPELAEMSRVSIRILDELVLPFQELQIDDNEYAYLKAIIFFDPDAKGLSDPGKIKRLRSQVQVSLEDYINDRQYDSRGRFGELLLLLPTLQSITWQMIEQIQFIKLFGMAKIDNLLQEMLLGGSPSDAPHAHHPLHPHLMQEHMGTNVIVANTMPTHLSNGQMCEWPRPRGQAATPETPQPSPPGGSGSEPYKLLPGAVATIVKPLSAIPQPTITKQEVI
Transcriptional activator Myb (Homo sapiens), sequence (P10242 whole entry, looked up): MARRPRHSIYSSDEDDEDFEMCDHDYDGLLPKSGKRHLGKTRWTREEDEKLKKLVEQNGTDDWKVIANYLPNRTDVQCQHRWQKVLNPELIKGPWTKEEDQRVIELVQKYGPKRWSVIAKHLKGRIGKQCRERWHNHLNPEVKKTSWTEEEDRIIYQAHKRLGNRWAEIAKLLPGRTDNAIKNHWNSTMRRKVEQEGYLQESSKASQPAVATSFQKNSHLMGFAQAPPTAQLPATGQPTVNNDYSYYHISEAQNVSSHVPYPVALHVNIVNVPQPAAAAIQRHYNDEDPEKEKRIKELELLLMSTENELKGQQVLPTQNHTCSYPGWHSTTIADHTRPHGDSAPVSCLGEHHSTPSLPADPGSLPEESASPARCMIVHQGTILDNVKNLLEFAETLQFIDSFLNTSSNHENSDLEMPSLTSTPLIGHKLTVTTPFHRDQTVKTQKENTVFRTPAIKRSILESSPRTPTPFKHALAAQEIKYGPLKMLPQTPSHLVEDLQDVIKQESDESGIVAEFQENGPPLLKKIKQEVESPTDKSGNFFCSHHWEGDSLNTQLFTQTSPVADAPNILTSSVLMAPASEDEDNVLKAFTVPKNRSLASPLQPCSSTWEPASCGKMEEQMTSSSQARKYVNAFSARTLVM
Nuclear receptor subfamily 4 group A member 2 (Homo sapiens), sequence (P43354 whole entry, looked up, the tested form may be a part): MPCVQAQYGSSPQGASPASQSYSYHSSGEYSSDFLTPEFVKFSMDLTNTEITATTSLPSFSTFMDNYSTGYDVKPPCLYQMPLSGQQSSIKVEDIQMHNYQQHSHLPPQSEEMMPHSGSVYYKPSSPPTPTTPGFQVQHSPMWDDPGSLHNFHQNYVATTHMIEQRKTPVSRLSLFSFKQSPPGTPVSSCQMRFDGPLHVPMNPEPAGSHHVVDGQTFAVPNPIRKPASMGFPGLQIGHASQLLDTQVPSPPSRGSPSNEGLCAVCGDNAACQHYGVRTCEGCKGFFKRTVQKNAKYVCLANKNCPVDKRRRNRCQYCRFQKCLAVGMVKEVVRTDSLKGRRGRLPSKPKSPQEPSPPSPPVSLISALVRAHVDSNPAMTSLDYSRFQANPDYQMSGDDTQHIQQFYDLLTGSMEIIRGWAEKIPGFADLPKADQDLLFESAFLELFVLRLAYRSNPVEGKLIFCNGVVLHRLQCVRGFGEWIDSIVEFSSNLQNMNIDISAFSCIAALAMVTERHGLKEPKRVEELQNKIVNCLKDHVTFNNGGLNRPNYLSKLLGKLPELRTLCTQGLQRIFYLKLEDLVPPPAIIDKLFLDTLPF
Oxysterols receptor LXR-beta (Homo sapiens), sequence (P55055 whole entry, looked up, the tested form may be a part): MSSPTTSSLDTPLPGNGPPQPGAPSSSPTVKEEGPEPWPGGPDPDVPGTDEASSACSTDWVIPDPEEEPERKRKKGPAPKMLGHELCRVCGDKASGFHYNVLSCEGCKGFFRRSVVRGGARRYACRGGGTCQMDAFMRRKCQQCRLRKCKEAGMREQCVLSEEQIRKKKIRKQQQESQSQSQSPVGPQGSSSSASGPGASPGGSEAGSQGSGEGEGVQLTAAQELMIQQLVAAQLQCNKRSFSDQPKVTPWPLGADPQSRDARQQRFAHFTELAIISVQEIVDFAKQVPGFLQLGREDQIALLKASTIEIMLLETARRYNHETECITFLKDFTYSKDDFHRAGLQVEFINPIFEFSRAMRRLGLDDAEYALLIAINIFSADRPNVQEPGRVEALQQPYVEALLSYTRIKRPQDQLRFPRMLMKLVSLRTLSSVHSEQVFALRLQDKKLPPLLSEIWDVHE
Myc proto-oncogene protein (Homo sapiens), sequence (P01106 whole entry, looked up): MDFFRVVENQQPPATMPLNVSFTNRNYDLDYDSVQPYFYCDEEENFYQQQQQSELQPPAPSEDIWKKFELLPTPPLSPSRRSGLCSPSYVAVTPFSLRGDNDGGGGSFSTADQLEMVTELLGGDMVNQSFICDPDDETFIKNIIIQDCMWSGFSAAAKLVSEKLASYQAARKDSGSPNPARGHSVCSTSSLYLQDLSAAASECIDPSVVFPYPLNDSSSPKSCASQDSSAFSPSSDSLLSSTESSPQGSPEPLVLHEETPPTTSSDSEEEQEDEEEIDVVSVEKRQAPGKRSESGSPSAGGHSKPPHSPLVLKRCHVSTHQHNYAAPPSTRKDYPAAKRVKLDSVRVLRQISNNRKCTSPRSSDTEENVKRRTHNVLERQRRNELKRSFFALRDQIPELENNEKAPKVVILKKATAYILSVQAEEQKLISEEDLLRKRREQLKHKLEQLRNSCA
Oxysterols receptor LXR-alpha (Homo sapiens), sequence (Q13133 whole entry, looked up, the tested form may be a part): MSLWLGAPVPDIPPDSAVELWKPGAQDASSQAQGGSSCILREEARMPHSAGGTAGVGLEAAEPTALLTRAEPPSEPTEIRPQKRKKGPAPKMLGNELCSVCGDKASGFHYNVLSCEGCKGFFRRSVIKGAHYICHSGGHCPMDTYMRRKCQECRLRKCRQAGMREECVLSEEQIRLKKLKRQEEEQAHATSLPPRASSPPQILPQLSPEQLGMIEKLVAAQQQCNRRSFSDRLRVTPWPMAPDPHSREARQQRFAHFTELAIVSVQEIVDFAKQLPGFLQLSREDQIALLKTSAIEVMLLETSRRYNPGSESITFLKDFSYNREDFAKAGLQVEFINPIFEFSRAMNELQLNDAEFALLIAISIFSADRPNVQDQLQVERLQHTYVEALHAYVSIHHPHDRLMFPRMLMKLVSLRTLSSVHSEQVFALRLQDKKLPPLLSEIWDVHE

CC(C)=CCCC(C)CCO (stereo unspecified)
inactive: [1] | [2] | [3] | [4] | [5] | [6]

CC(C)c1cccc(C(C)C)c1N1C(=O)c2ccc(O)cc2C1=O
inactive: [7] | [3] | [8]
active: [4] 152 µM | [5] 62.9 µM | [6] 164 µM

CN(C)c1ccc(Cc2ccc(N(C)C)cc2)cc1
active: [8] 49.1 µM | [5] 180 µM
inactive: [7] | [2] | [9] | [4] | [6]

CC(=O)c1ccc2c(c1)[C@H](NC(=O)c1ccc(F)cc1)[C@@H](O)C(C)(C)O2
inactive: [7] | [3] | [4] | [5] | [6]

Nc1ccc(Nc2ccccc2)cc1
inactive: [7] | [1] | [8] | [4] | [5] | [6]

CC(=O)OCCC(C)C
not listed: [1] | [3] | [10]
inactive: all other assays above

CCC(C)(C)C(=O)O[C@H]1C[C@@H](C)C=C2C=C[C@H](C)[C@H](CC[C@@H]3C[C@@H](O)CC(=O)O3)[C@H]21
inactive: [10] | [9] | [4] | [5] | [6]

CCCCCCc1ccc(O)cc1O
not listed: [1] | [3] | [7]
inactive: all other assays above

O=P(OC(CCl)CCl)(OC(CCl)CCl)OC(CCl)CCl
inactive: [10] | [2] | [3] | [4]
active: [8] 32 µM | [9] 144 µM | [5] 187 µM | [6] 143 µM

CC[C@H]1CC[C@H](NCc2cc3c(cc2OC)[C@H]2C[C@H]2C(=O)N3C)[C@H](c2ccccc2)N1
active: [5] 46.5 µM
not listed: [3] | [10]
inactive: all other assays above

CC/C(=C\C(=N/O)C(N)=O)C(C)[N+](=O)[O-] (stereo unspecified)
inactive: [10] | [3] | [9] | [4] | [5] | [6]
